CYP2C19 inh = human CYP2C19 inhibition; 96,000 compounds, 21% hits; AID 778; CYP2C19 Supersomes, luciferin-H EGE luminescence, 30 min; P33261; inhibition, % at 5 µM;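 active means CYP2C19 inhibition above a set limit at 5 µM in the primary screen, cut at about 50% in these data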
PostGolgi yeast = growth inhibition of a yeast mutant, post-Golgi transport screen. inhibition, % at 10 µM. AID 739. 98,000 compounds, 0.9% hits. post-Golgi transport phenotypic cell assay;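 further: yeast cells grown in 1536-well plates; yeast grown about 18 h at 30C before absorbance read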
CYP2C9 activ = activators of human CYP2C9; 96,000 compounds, 1.4% hits; recombinant CYP2C9, luciferin-H conversion, luminescence; active compounds read high; factor 1 = untreated enzyme, 0 = blocked; AID 1024; activation factor at 5 µM;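 active means activation factor of 2 or more for CYP2C9 at a 5 µM dose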
Target sequence (P11712 whole entry, looked up): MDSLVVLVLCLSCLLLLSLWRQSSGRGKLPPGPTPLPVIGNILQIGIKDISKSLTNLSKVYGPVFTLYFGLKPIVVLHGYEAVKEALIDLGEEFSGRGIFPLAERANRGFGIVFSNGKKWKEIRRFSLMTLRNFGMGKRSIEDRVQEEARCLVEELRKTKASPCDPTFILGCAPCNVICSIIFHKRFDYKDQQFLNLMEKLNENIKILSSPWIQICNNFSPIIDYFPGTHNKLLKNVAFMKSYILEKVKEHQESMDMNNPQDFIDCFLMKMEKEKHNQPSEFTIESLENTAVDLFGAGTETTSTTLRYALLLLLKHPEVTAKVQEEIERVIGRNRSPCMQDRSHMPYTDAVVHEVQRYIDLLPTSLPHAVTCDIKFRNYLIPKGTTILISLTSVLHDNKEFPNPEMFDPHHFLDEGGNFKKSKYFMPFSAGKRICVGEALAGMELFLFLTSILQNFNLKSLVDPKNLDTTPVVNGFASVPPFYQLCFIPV
PostGolgi ctrl = growth of the yeast control strain, post-Golgi counter-screen | efflux-deficient yeast background strain, growth absorbance A615, 16 h | inhibition, % at 10 µM | 98,000 compounds, 5% hits
CYP2C19 activ = activators of human cytochrome P450 2C19 | P33261 | recombinant CYP2C19, luciferin-H EGE luminescence; active compounds read high; 0 = fully inhibited enzyme, 1 = untreated enzyme | activation factor at 5 µM | 96,000 tested, under 10 active;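 active means activation factor of at least 2 at 5 µM in the primary screen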
CYP2C9 inhib = blocks human cytochrome P450 2C9; P11712; CYP2C9 Supersomes, luciferin-H conversion, luminescence; inhibition, % at 5 µM; 96,000 compounds, 20% hits;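 active means blocking of liver enzyme CYP2C9 beyond about 50% at 5 µM, limit read from the data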
A number is an active result; i = inactive; nt = no result given. Rows were chosen to be rich in hits. Some 32% of all compounds tested hit in one or more screens of this group. Unless noted, no stated cut-off is given here; in the data, active means inhibition above about 30%; inactive means the rest.

SMILES | CYP2C19 inh | PostGolgi yeast | CYP2C9 activ | PostGolgi ctrl | CYP2C19 activ | CYP2C9 inhib
Cc1csc(/C(=N\O)c2csc(C)n2)n1 | i | i | i | i | i | i
O=C(c1ccc(Cl)cc1)C1CCN(C(=O)NC2CCCCC2)CC1 | 92.9 | i | i | i | i | 84.7
O=C(CN1CCC(n2nnc3ccccc32)CC1)Nc1ccc2c(c1)CCC2 | 67.5 | i | i | i | i | 62.0
Cc1oc(=O)c(NC(=O)c2ccc(Cl)cc2)cc1C(=O)c1ccccc1 | i | i | i | i | i | i
CCCC(=O)Nc1c(C)nn(C(=O)CCC)c1C | i | i | i | i | i | i
CC(CCc1ccccc1)NC(=O)CN1CCN(Cc2ccccc2)C1=O (stereo not given) | i | i | i | 33.0 | i | i
Cn1cc([N+](=O)[O-])c(C(=O)Nc2ccn(Cc3c(F)c(F)cc(F)c3F)n2)n1 | i | i | i | i | i | i
O=C(c1cccc(F)c1)N1CCN(c2cccc(Cl)c2)CC1 | 94 | i | i | i | i | 86
Cc1ccc(S(=O)(=O)Nc2cccnc2)cc1 | i | i | i | i | i | i
COc1ccc(N2C(=O)CC(NCc3ccncc3)C2=O)cc1 (stereo not given) | nt | i | nt | i | nt | nt
Cc1ccc2[nH]c(-c3cccc(N)c3)cc2c1 | i | i | i | i | i | i
CCN(CC)CCNC(=O)c1ccc2c(=O)n(CCc3ccccc3)c(=O)[nH]c2c1 | i | i | i | i | i | i
CCCC(=O)CN1C(=O)C2(OCCO2)c2ccccc21 | i | i | i | i | i | i
O=[N+]([O-])c1ccc(/C=N/Nc2nc(N3CCCCC3)nc(N3CCCCC3)n2)o1 | i | i | i | 49.1 | i | i
CC(c1cccnc1)N(C(=O)Nc1ccccc1)C1CCCCC1 (stereo not given) | i | i | i | i | i | i
COc1ccc(CNC(=O)CN(CC2CCCO2)C(=O)CNS(=O)(=O)c2ccc(F)cc2)cc1 (stereo not given) | i | i | i | i | i | i
O=c1cc(-c2ccccc2)nc2nc(-c3ccco3)[nH]n12 | i | i | i | i | i | 52
c1ccc(C(Cc2nc(-c3cccnc3)no2)c2ccccc2)cc1 | 97 | i | i | i | i | 53
CCOC(=O)c1[nH]c2c(c1C)C(=O)CC(c1ccc(F)cc1)C2 (stereo not given) | i | i | i | i | i | 88
COCCN(C(=O)COc1ccccc1)c1nnc(-c2cccnc2)s1 | i | i | i | i | i | i
COc1ccc(C(=O)Nc2ccccc2-c2nnn(CC(=O)Nc3ccc4c(c3)OCCO4)n2)cc1 | i | i | i | i | i | i
CCOC(=O)c1c(C)oc2ccc(OCc3cc(C(=O)OC)oc3C)cc12 | 64 | i | i | i | i | 86
CNc1nc(SCc2ccccc2)nc(N2CCOCC2)n1 | 68.6 | i | i | i | i | i
Cc1cc(C)cc(N2C(=O)CC(n3nc(C)cc3C)C2=O)c1 (stereo not given) | i | i | i | i | i | i
O=C(CCSc1ccccc1)Nc1nc2c(s1)CCCC2 | i | i | i | i | i | i
SMILES | CYP2C19 inh | PostGolgi yeast | CYP2C9 activ | PostGolgi ctrl | CYP2C19 activ | CYP2C9 inhib
COc1ccc(CNC(=S)Nc2cccc(C)c2)cc1 | 81 | i | i | i | i | i
COc1cc2nc(SCC(=O)NCCc3ccccc3)n(Cc3ccco3)c(=O)c2cc1OC | 66 | i | i | i | i | 96
Cc1ccc(C)c(N2CCN(C(=O)c3ccccc3Br)CC2)c1 | nt | i | nt | i | nt | nt
CN(C)c1ccc(C2N(C(=O)N3CCOCC3)CCN2S(=O)(=O)c2ccccc2)cc1 (stereo not given) | i | i | i | i | i | i
O=c1c2[nH]c3ccc(F)cc3c2ncn1CCCn1ccnc1 | 63.7 | i | i | i | i | 79.7
COc1c(F)c(F)c(C(=O)Nc2cccc(Cl)c2N2CCOCC2)c(F)c1F | i | i | i | i | i | i
Cc1cccc(N2CCN(C(=O)Cn3ccc4ccccc4c3=O)CC2)c1C | i | i | i | i | i | i
CCOC(=O)c1cc2sc(C)cc2n1CC(=O)NCc1ccc(F)cc1 | 72 | i | i | i | i | i
CCOC(=O)c1ccc(NC(=O)CC2NCCNC2=O)cc1 (stereo not given) | i | i | i | i | i | i
CCOc1ccc(C(=O)OCC(=O)NCc2ccco2)cc1OCC | 70 | i | i | i | i | i
CCOC(=O)c1ccoc1CSCC(=O)N1CCN(S(=O)(=O)c2ccc(C)cc2)CC1 | i | i | i | i | i | i
COc1cccc2c3c(c(=O)[nH]c12)CCC(C)(C)O3 | i | i | i | i | i | i
O=C(c1cc2c(s1)-c1ccccc1OC2)N1CCCC1 | i | i | i | i | i | i
O=C1C2C3CCCC3=C3CCCC3C2C(=O)N1c1ccc(Cl)cc1 (stereo not given) | 75.4 | nt | i | nt | i | 53.7
COc1ccc(CCNc2oc(-c3ccc(C)cc3)nc2C#N)cc1OC | i | i | i | nt | i | 50
c1ccc(CNc2nc3ccccc3n3cnnc23)cc1 | i | i | i | i | i | i
c1ccc2[nH]c(CSc3ncnc4c3oc3ccccc34)nc2c1 | 69 | i | i | i | i | 97
COc1ccc(-n2c(SCCC#N)nnc2-c2cc(Cl)ccc2OC)cc1Cl | nt | i | nt | i | nt | nt
Cc1cn(Cc2ccccc2)c(=O)[nH]c1=O | i | i | i | i | i | i
Cc1ccc(S(=O)(=O)N2CCCC2c2nc3ccccc3s2)cc1 (stereo not given) | i | i | i | i | i | i
CC(C)COC(=O)n1c(SCC(=O)N(C)C)nc2ccccc21 | 65 | i | i | i | i | 78
O=C(COc1ccc(Br)cc1)Nc1ccncc1 | 100 | i | i | i | i | 97
CCn1c(SCC(=O)c2ccc(O)c(O)c2)nnc1-c1ccccc1 | 98 | i | i | i | i | i
COc1ccc(-c2nn(CCC(=O)O)cc2CCC(=O)O)cc1 | i | i | i | i | i | i
CC1(C)CC(=O)c2sc(NC(=O)CCS(=O)(=O)c3ccccc3)nc2C1 | i | i | i | i | i | i
SMILES | CYP2C19 inh | PostGolgi yeast | CYP2C9 activ | PostGolgi ctrl | CYP2C19 activ | CYP2C9 inhib
CCOC(=O)c1c2ccc(OCC(=O)N/N=C/c3ccc(C)cc3)cc2n2ccccc12 | i | i | i | i | i | 65
O=C(OCc1nc2ccccc2c(=O)[nH]1)c1cccs1 | 58 | i | i | i | i | 59
CCc1nnc(NC(=O)CSc2nnc(CSc3nc(C)cc(C)n3)o2)s1 | i | nt | i | nt | i | i
Cc1ccc(C2c3c(oc4ccccc4c3=O)C(=O)N2c2nnc(C(C)C)s2)o1 (stereo not given) | i | i | i | i | i | i
COCCn1c(C)cc(C(=O)CN2C(=O)NC3(CCCCCCC3)C2=O)c1C | i | i | 3.9 | i | i | i
O=C(Nc1cccc(C(F)(F)F)c1)c1cc(-c2ccc(F)cc2)on1 | i | i | 3.5 | i | i | i
CCOc1ccc(C(=O)Nc2ccccc2N2CCOCC2)cc1 | i | i | i | 33 | i | i
Cc1onc(-c2c(F)cccc2Cl)c1C(=O)Nc1cccc(Cn2cccn2)c1 | i | i | i | i | i | 51.7

High-throughput results (PubChem BioAssay)
